Compounds with a hit are over-represented: about 2.3% of the library has one in this group of screens.
Coupling enz: inhibits coupling enzyme system, counter-screen for aldolase hits; coupling enzyme system counterscreen, AmpLite Red fluorescence; activity change, negative = inhibition, % at 58.2 µM, hits read low; 0.67% of 290,000 active; AID 2472; in the data active = activity change below about -30%
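Coupling enzymes only (glyceraldehyde-3-phosphate) + compound, at 57.5 uM final, 10 min RT; add substrate/coupling/AmpLite Red mix, 20 min RT; fluorescence ex 525/em 598 nm. Actives flag coupling-system interference.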
Tau ThT inhib: tau fibrillization inhibition (ThT binding); P10636; recombinant tau K18 P301L, heparin-induced fibrillization, ThT fluorescence; Potency, µM (series often up to 57.4 µM), hits mostly inhibitors; 2.1% of 270,000 active; AID 1460; also: nearly all actives have a fitted effect of over 55% in size
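Tau K18 P301L fragment (15 uM unlabeled plus 0.24 uM Alexa 594-labeled) in 100 mM sodium acetate pH 7 with compound, fibrillization induced by 20 uM heparin for 6 hr at 37 C. Thioflavin T (30 uM) added, fluorescence read after 1 hr (ex 450, em 510 nm).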
Tau fluor cs: counter-screen for tau fibril formation inhibitors; AID 1463; tau K18 P301L (four-repeat tau fragment) Alexa594 fluorescence, heparin fibrillization; Potency, µM (doses to about 57.7 µM); 0.93% of 280,000 active; also: nearly all actives have a fitted effect of over 55% in size
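Human K18 P301L tau (15 uM unlabeled plus 0.24 uM Alexa 594-labeled, final) in 100 mM sodium acetate pH 7 was mixed with compound and 20 uM heparin and incubated 6 hr at 37 C.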
Tau fibril FP: inhibitors of human tau fibril formation. K18 P301L tau heparin fibrillization, Alexa594 FP, 6 h. Potency, µM (doses to about 57.7 µM), usual class: inhibitors. 0.39% of 280,000 active. AID 1468; also: nearly all actives have a fitted effect of over 55% in size
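Human tau K18 […] P301L fragment, 15 uM unlabeled plus 0.24 uM Alexa 594-labeled tau (final), with compound and 20 uM heparin in 100 mM sodium acetate pH 7; 6 hr at 37 C, then Alexa 594 FP read.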
USP1 inh: blocks the human USP1/UAF1 deubiquitinase complex | recombinant USP1/UAF1, Ub-Rhodamine cleavage fluorescence | Potency, µM (top dose mostly 57.1 µM), actives largely listed as inhibitors | 0.23% of 390,000 active | AID 743255; also: nearly all actives have a fitted effect of over 60% in size
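USP1/UAF1 complex at 1 nM was preincubated with compound for 15 min at room temperature, then Ub-Rho substrate (150nM final) was added. Fluorescence (480/540 nm) was read kinetically, 6 reads every 60 seconds.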
Hits are given with their value; ! = repeats disagree; [ ] = remark or other dose. Unless noted, calls follow the shape of the dose curve; as a rule, active = well fitted curve in the direction sought with a large enough effect; inconclusive = small, poorly fitted or top-dose-only effect, or another doubt; inactive = no such curve, though single readings can be large; an effect the other way counts as inactive or inconclusive.

Screening Cc1ccc(N=C2NC(=O)/C(=C\c3ccco3)S2)cc1 returned Coupling enz inactive, Tau ThT inhib inconclusive, Tau fluor cs inactive, Tau fibril FP inactive and USP1 inh inactive.
O=C(Nc1cc(C(F)(F)F)ccc1Cl)c1cc(-c2ccc3c(c2)OCCO3)on1 was read as Tau ThT inhib inactive, Tau fluor cs inactive, Tau fibril FP inactive and USP1 inh inactive.
Screening CC1(C)CC(N=C2C([N+](=O)[O-])=CC=C3C2=NC2(CCCCC2)N3O)CC(C)(C)N1 returned Coupling enz -38, Tau ThT inhib inconclusive, Tau fluor cs inactive, Tau fibril FP inconclusive and USP1 inh inconclusive.
Screening CCCCS(=O)(=O)Nc1ccc2cn[nH]c2c1 returned Coupling enz -35.9, Tau ThT inhib inactive, Tau fluor cs inactive, Tau fibril FP inactive and USP1 inh inactive.
Screening COc1ccc(/C=N/NC(=O)c2cc(-c3ccccc3)nc3ccccc23)c(C(=O)O)c1OC returned Coupling enz inactive and USP1 inh inactive.
Screening COc1ccc(C(=O)N/N=C(\C)c2ccc3c(c2)C2C=CCC2C(c2ccccc2)N3)cc1 (centres undefined) returned Coupling enz inactive, Tau ThT inhib 13µM, Tau fluor cs inconclusive, Tau fibril FP inactive and USP1 inh inactive.
For COc1ccccc1NC(=O)CN1C(=O)CC(c2ccc(C)c(C)c2)=Nc2ccccc21 the results were Tau ThT inhib inactive, Tau fluor cs inactive, Tau fibril FP inconclusive and USP1 inh inactive.
Screening O=C(Oc1ccccc1F)c1nc(SCc2ccccc2F)ncc1Cl returned Tau ThT inhib 22.4µM, Tau fluor cs inactive, Tau fibril FP inactive and USP1 inh inactive.
For COc1cc(OC)cc(C(=O)Nc2ccc3nc(N4CCCCC4)cc(C)c3c2)c1 the results were Tau ThT inhib inconclusive, Tau fluor cs inconclusive, Tau fibril FP inconclusive and USP1 inh inactive.
For CCOC(=O)c1cc(-c2ccc(C)cc2)n(CCC(=O)Nc2ccc(OC)c(OC)c2)c1C the results were Tau ThT inhib inactive, Tau fluor cs inconclusive, Tau fibril FP inactive and USP1 inh inconclusive.
`OC(CNCCC1C=Nc2ccccc21)Cn1c2ccc(Cl)cc2c2cc(Cl)ccc21` (centres undefined) gave Coupling enz inactive, Tau ThT inhib inconclusive, Tau fluor cs 3.2µM[quencher], Tau fibril FP inconclusive and USP1 inh inactive.
NC(Cc1cnc[nH]1)C(=O)Nc1ccc2ccccc2c1 (centres undefined) was read as Coupling enz inactive, Tau ThT inhib inactive, Tau fluor cs inactive and Tau fibril FP inactive.
Screening CCOc1ccc(-c2nc(N)ncc2Oc2ccc(OC)cc2)c(O)c1 returned Coupling enz inactive, Tau ThT inhib inconclusive, Tau fluor cs inconclusive, Tau fibril FP inconclusive and USP1 inh inactive.
`CCCCCn1cnnc1SCC(=O)c1ccc2c(c1)OCO2` gave USP1 inh inactive.
Screening Cc1ccc(CNc2ccc3c(c2)OCO3)cc1 returned Coupling enz -36.6, Tau ThT inhib inconclusive, Tau fluor cs inconclusive, Tau fibril FP inconclusive and USP1 inh 28.2µM.
`CCN(c1ccc(OC)cc1)S(=O)(=O)c1csc(C(=O)N2CCCC2)c1` gave Coupling enz inactive and USP1 inh inactive.
For O=C1C=CC(=O)c2c(O)c(Cl)c(Cl)c(O)c21 the results were Coupling enz -90.0, Tau ThT inhib inconclusive, Tau fluor cs inactive and Tau fibril FP inactive.
`CC(C)=CC[C@@H](O)C1=CC(=O)c2c(O)ccc(O)c2C1=O` gave Tau ThT inhib 4.5µM, Tau fluor cs inconclusive and Tau fibril FP 13µM.
Screening Cc1ccc(CSc2nnc3c(n2)OC2(Nc4ccccc4-3)C(=O)Nc3ccc(F)cc32)cc1 (centres undefined) returned Coupling enz inactive, Tau ThT inhib 28µM, Tau fluor cs inconclusive, Tau fibril FP inconclusive and USP1 inh inactive.
COC(=O)C(CC(C)C)NC(=O)C(N)Cc1ccccc1 (centres undefined) was read as Coupling enz inactive, Tau ThT inhib inactive, Tau fluor cs inactive, Tau fibril FP inactive and USP1 inh inactive.
For Cc1ccc(C(=O)Nc2cccc(C(=O)O)c2)cc1S(=O)(=O)N1CCCC1 the results were Tau ThT inhib inactive, Tau fluor cs inactive, Tau fibril FP inactive and USP1 inh inactive.
For COC(=O)CCC(=O)OC1(C)C(=O)C2=CN(C3CC3)C(c3ccc(OC)cc3)=CC2=C(Br)C1=O (centres undefined) the results were Coupling enz inactive, Tau ThT inhib inconclusive, Tau fluor cs inactive[11.6 µM], Tau fibril FP inactive[11.6 µM] and USP1 inh 22.4µM.
`O=[N+]([O-])c1ccc(C[n+]2ccc(Cc3ccccc3)cc2)cc1` gave Coupling enz -42.2, Tau ThT inhib inconclusive, Tau fluor cs inactive, Tau fibril FP inactive and USP1 inh inactive.
`O=C(CSc1nc(-c2ccccc2)c(-c2ccccc2)[nH]1)Nc1nccs1` gave Coupling enz inactive, Tau ThT inhib inconclusive, Tau fluor cs 14.1µM[quencher], Tau fibril FP inactive and USP1 inh inactive.
For CC(=O)c1ccc(NC(=O)C(C)OC(=O)c2ccc(Br)o2)cc1 (centres undefined) the results were USP1 inh inactive.
`COc1ccccc1C(=O)Nc1ccc(C(=O)N2CCCCC2)cc1` gave Coupling enz inactive and USP1 inh inactive.
CC(C)CNC1=CC(=O)CC(c2ccco2)C1 (centres undefined) was read as Coupling enz inactive, Tau ThT inhib 28.2µM, Tau fluor cs inactive, Tau fibril FP inconclusive and USP1 inh inactive.
Screening O=C(CCNc1ccc(Cc2ccncc2)cc1)c1ccc([N+](=O)[O-])cc1 returned Coupling enz inactive, Tau ThT inhib 10µM, Tau fluor cs 7.9µM[quencher], Tau fibril FP inactive and USP1 inh inactive.
`CN1/C(=C\C=N\O)C(C)(C)c2ccccc21` gave Coupling enz inactive, Tau ThT inhib inconclusive, Tau fluor cs inactive, Tau fibril FP inactive and USP1 inh inactive.
Screening O=C(NC1=C(NC2CCS(=O)(=O)C2)C(=O)c2ccccc2C1=O)c1ccccc1 (centres undefined) returned Coupling enz -62, Tau ThT inhib inactive, Tau fluor cs inactive, Tau fibril FP inactive and USP1 inh inconclusive.
For CCN(CC)S(=O)(=O)c1cccc(C(=O)N/N=C/c2ccc(O)c(O)c2O)c1 the results were Coupling enz -40.9, Tau ThT inhib 3.16µM, Tau fluor cs inconclusive, Tau fibril FP 8.91µM and USP1 inh inactive.
Screening CCOc1ccc(CCNC(=O)c2ccc(Cn3c(=O)c4cccn4c4cccnc43)cc2)cc1 returned Tau ThT inhib inactive, Tau fluor cs inactive, Tau fibril FP inactive and USP1 inh inactive.
CC1=C(C#N)C2(O)C(=O)c3ccccc3C2(O)N1 (centres undefined) was read as Coupling enz inactive, Tau ThT inhib inactive, Tau fluor cs inactive, Tau fibril FP inactive and USP1 inh inactive.
For O=C(c1cnc(N2CCOCC2)c2ccccc12)N1CCN(c2ccccc2)CC1 the results were Tau ThT inhib inactive, Tau fluor cs inactive, Tau fibril FP inactive and USP1 inh inactive.
For C[C@H]1CN([C@@H](C)CO)S(=O)(=O)c2ccc(Br)cc2O[C@H]1CN(C)S(=O)(=O)c1ccccc1 the results were USP1 inh inactive.
For Cc1[nH][nH]c(=O)c1C(c1ccc(-c2ccccc2C(=O)O)o1)c1c(C)[nH][nH]c1=O the results were Coupling enz -47, Tau ThT inhib 11µM, Tau fluor cs inactive, Tau fibril FP inconclusive and USP1 inh inconclusive.
Screening COc1ccc2c(c1)Cc1sc(NC(=O)c3ccco3)nc1-2 returned Tau ThT inhib inconclusive, Tau fluor cs inconclusive, Tau fibril FP inactive and USP1 inh inconclusive.

Bioassay records as filed in PubChem.
